# Test results as given in ChEMBL document CHEMBL4888484, “Replenishing the malaria drug discovery pipeline: Screening and hit evaluation of the MMV Hit Generation Library 1 (HGL1) against asexual blood stage Plasmodium falciparum ,using a nano luciferase reporter read-out” (2022).
# About 410 (8.5%) of roughly 4,800 compounds showed an effect of 50% or more. The entries come from a sample that favours strong results as a whole.
# System: Plasmodium falciparum
# Experiment: Confirmatory screen in NF54 pLDH assay, in single point, at 2uM, 72h
# Assay type: functional, Erythrocyte
# Settings: timepoint 72 hour
row,SMILES,% Inhibition [%]
1,Cc1ccnc(N2CCN(S(=O)(=O)Cc3ccon3)CC2)c1,15
2,Cc1ccc(S(=O)(=O)N2CCC[C@H](C(=O)NCc3cccc(NC(=O)N4CCCC4)c3)C2)s1,8
3,O=C(Nc1cccc2cccnc12)c1ccccn1,87
4,O=C(O)Cc1cccc(NC(=O)C2C3Cc4ccccc4C32)c1 (stereo unspecified),2
5,CC(C)C[C@@H]1N[C@H](C(=O)NCCN(C)C)Cc2c[nH]c3cccc1c23,-19
6,COc1cc(=O)c(C(=O)N2CCCCCC2)nn1-c1ccc(F)c(F)c1,10
7,Cc1ccnc(-n2nccc2NC(=O)[C@H](C)Oc2ccccc2)c1,0
8,Cc1ccc(NC(=O)Cn2c(=O)n(Cc3ccco3)c(=O)c3ccccc32)c(C)c1,-13
9,CN1CCC(Nc2ncnc3c2cnn3C)C1c1ccc(Cl)cc1 (stereo unspecified),12
10,CC1CCC(N(C)C(=O)c2cc(S(=O)(=O)N3CCCCC3)ccc2N2CCCC2)CC1 (stereo unspecified),-10
11,COc1ccc(C(=O)n2[nH]c(=O)c(CCO)c2C)cc1,5
12,CN1CCC(N2CCN(Cc3ccc4cc(O)ccc4c3)CC2)CC1,92
13,O=C1c2ccccc2C(c2ccc(NC(=O)c3cccc4ccccc34)cc2)(c2ccc(NC(=O)c3cccc4ccccc34)cc2)c2ccccc21,42
14,CCN(CCN(C)C)C(=O)c1cccc(-c2ccc3nccc(N)c3c2)c1,96
15,CCC(C)NCC(O)Cn1c(-c2ccccc2)c(-c2ccccc2)c2cc(C)ccc21 (stereo unspecified),92
16,COc1cccc(-n2c(C)cc(C(=O)N3CCNC(=O)CC3)c2C)c1,-5
17,O=C(CN1CCC(c2ccc(F)c(F)c2)CC1)NCc1cccnc1,-8
18,COc1cc(C(=O)Nc2[nH]c(=O)ncc2F)ccc1Cl,68
19,C#CCN(C(=O)NC1CCN(C(C)=O)CC1)C1CCCC1,-12
20,COc1cccc(N2C(=O)N[C@H](C)C2=O)c1,15
21,CCC(CC)C(=O)Nc1cccc(O)c1,7
22,Cc1ccc(C2c3ccsc3CCN2CCC(=O)N2CCN(C(=O)Cc3cccs3)C(C)C2)cc1 (stereo unspecified),26
23,c1ccc(CNc2ncnc3c2cnn3-c2ccccn2)cc1,7
24,COc1ccc(C2C(C(=O)O)c3ccccc3C(=O)N2C2CCCCC2)cc1 (stereo unspecified),-13
25,O=C(Nc1nc(CCc2c[nH]c3ccccc23)n[nH]1)c1cccnc1,12
26,CN1CCN(C(=O)CNC(=O)c2cccc(Cl)c2)CC1,8

row,SMILES,% Inhibition [%]
1,NC(=O)COCC(=O)Nc1ccccc1,-9
2,COCCN(CC(N)=O)CC(=O)NCc1ccccc1F,9
3,Cc1cc(C)cc(NC(=O)Cc2nnc3ccc(C(=O)Nc4ccccc4)cn23)c1,8
4,COc1ccc(C2=NN(C(C#N)c3cccc(OC)c3O)C(c3ccccc3)C2)cc1 (stereo unspecified),3
5,COc1ccc(CN2CC[C@@H]3C(=O)NCCCCCCN(Cc4ccncc4)[C@@H]3C2)cc1Cn1ccnc1,37
6,Cc1oc(-c2ccn[nH]2)cc1S(=O)(=O)Nc1cccc(Cl)c1,4
7,C[C@@H](C(=O)N1CCN(C/C=C/c2ccccc2)CC1)N1Cc2ccccc2C1=O,0
8,CCN1CCN(c2cccc(NC(=O)c3ccc4[nH]c5ccccc5c(=O)c4c3)c2)CC1,100
9,CN(Cc1cnn(-c2ccccc2)n1)c1ncnc2[nH]ncc12,10
10,O=C(NC(Cn1ccccc1=O)c1ccccc1)C1CCOC1 (stereo unspecified),7
11,COC(=O)c1nc(NC(=O)C2(C)CCCC2)sc1C(C)C,-9
12,Cc1cc(C)nc(N[C@H](c2ccc(F)cc2)c2cc(C)sc2NC(=O)c2ccccc2)n1,6
13,CC(=Cc1cn(C(C)(C)C)nn1)c1nc(C)c(C#N)c(=O)[nH]1,10
14,CC(C)(C)OC(=O)Nc1cccc(N)n1,8
15,O=C(CN1C(=O)C[C@H](Cc2ccc(F)cc2)C1=O)N1CCNC1=O,9
16,Oc1ccccc1CNc1cccc2cccnc12,97
17,Cc1ccc(S(=O)(=O)Nc2c(S(=O)(=O)c3ccccc3)c3nc4ccccc4nc3n2CCc2ccccc2)cc1,100
18,COc1ccc(Nc2nc(C(C(F)(F)F)(C(F)(F)F)C(F)(F)F)nc(C(C(F)(F)F)(C(F)(F)F)C(F)(F)F)n2)cc1,11
19,Cc1cc(C)cc(-n2cc(C(=O)NCCCc3ccccc3)nn2)c1,8
20,CN(Cc1ccc(-c2ccccc2)cc1)c1cc([C@H]2C[C@@H](N)C2)nc(N)n1,54
21,COc1ccc2[nH]c3c(c2c1)CCN(C(=O)c1ccc(C)c(C)c1)[C@@H]3c1ccccc1OC,86
22,CCOc1ccc(Nc2c3ccccc3nc3ccccc23)cc1,96
23,CC1(C)CCCc2sc(NC(=O)N[C@H]3CCOC4(CCC4)C3)nc21,1
24,Cc1cc(Br)ccc1CNC(=O)CN1CCCCC1=O,13
25,Cc1nn(Cc2ccccc2)c2nc(C3CC3)cc(C(=O)N3CCOCC3)c12,1
26,O=C1C[C@@H](c2cccc(Br)c2)c2c(O)nc(N3CCOCC3)nc2N1,-7

row,SMILES,% Inhibition [%]
1,C[C@H](C(=O)Nc1nccn2ccnc12)c1ccccc1,3
2,Cc1sc(NC(N)=O)nc1Cc1ccccc1,10
3,CC(C)c1ccc2ncnc(N[C@H]3CCc4[nH]cnc4C3)c2c1,101
4,O=C1CCCN1c1ccc(-c2csc(C3CC3)n2)cc1,-12
5,COc1cc(C(=O)NC2CCCCC2)cc2occc12,0
6,Cc1nc2ccccc2cc1OCc1ccc(F)cc1,12
7,Cc1noc(C)c1C(=O)NC[C@H](O)Cn1ccccc1=O,6
8,CC(=O)Nc1ncc(Br)cc1C,3
9,O=C(NC1CC1C1CCCCC1)N1CCS(=O)(=O)CC1 (stereo unspecified),-4
10,CCOc1cc(CNc2cccc3ccccc23)cc(Br)c1OCC(=O)NC(C)(C)C,91
11,CN(C)CCN(C)c1ccc(Br)cc1NCc1cncn1C,39
12,CCc1ccc(NC(=O)[C@H]2CCCN(c3nc4cccnc4n(Cc4ccccc4)c3=O)C2)cc1,-14
13,CC(C)OC[C@@H](O)CN1CC(C2CCC2)C1,-19
14,Cc1cccc(-n2c(=O)[nH]c3nc(NCCN(C)C)ncc3c2=O)c1C,8
15,Cc1cc2ncn(CN3CC[C@@H](NC(=O)OC(C)(C)C)C3)c2cc1C,-7
16,CC1CCN(C(=O)NCC2CCC(F)(F)CC2)CC1n1ccnc1 (stereo unspecified),12
17,Cc1cc(C(=O)NCCCS(N)(=O)=O)c(Cl)cc1F,-7
18,Cc1ccc(N2C(=O)c3ccccc3[C@H]2Nc2nc(C)cs2)nc1,-16
19,Cc1nn(CC2(O)CCCCC2)c(=O)c(C#N)c1C,-10
20,COc1ccccc1OCC(=O)Nc1ccccc1-n1cnnc1C,12
21,O=S(=O)(c1c(Cl)cccc1Cl)N1CCC[C@@H]1CN1CCCC1,8
22,O=C1C[C@@H](C(=O)N2CCC3(CCCCC3)C2)CCN1,10
23,COc1ccc(-c2noc([C@H](C)NC(=O)N3CCNC(=O)C3)n2)cc1OC,6
24,O=C(COC(F)F)N1CCc2ccncc21,-8
25,Cc1cnc([C@H](C)NC(=O)c2conc2C(C)(C)N)s1,9
26,CN(Cc1ccc(F)cn1)c1ccn(C)n1,8

row,SMILES,% Inhibition [%]
1,O=S(=O)(c1cccc(F)c1)c1cnc2c(F)cccc2c1-c1cccc(F)c1,-3
2,Cc1ncsc1[C@@H]1CC(=O)Nc2nc(N3CCC(C)CC3)nc(O)c21,-19
3,COc1ccc(Cl)cc1S(=O)(=O)c1cnc(N2CCOCC2)nc1N,10
4,O=C(NCCc1cccs1)c1cnn2c(-c3ccc4c(c3)OCO4)ccnc12,-8
5,Cc1ccc(C(=O)N[C@@H](C)CCc2ccccc2)cc1S(=O)(=O)N1CCN(C)CC1,-22
6,COc1ccc([C@@H]2C(C#N)(C#N)C23C(=O)CC(C)(C)CC3=O)cc1,-12
7,CCO[C@@]1(c2ccccc2)NC(=O)c2cc3c(cc21)OCCO3,-18
8,COc1ccc(CN(C)[C@H]2CCc3nn(C)c(=O)n3CC2)c(Cl)c1OC,1
9,Cc1ccc(NC(=O)CN2N=C(C(=O)Nc3ccccc3)CCC2=O)cc1,-10
10,CCn1nc(C)c(CN(C)S(=O)(=O)c2ccc(N3CCCC3=O)cc2)c1C,-1
11,CCc1cc(=O)[nH]c(-n2nc(C3CC3)cc2NC(=O)C2CCCCC2)n1,87
12,COC(=O)[C@@H]1[C@@H](NC(=O)C2CCCC2)CCN1C(C)=O,1
13,Cc1cc(NC(=O)[C@H](C)OC(=O)c2ccc3c(c2)OCC(=O)N3)on1,-19
14,O=C(CC1CCOCC1)NCc1ccccn1,-24
15,CN1c2ccccc2C(=O)N[C@@H]1c1ccccc1OCc1ccccc1,-4
16,COc1ccc(S(=O)(=O)N2CC[C@@H]3[C@@H](COCCN3Cc3ccccc3)C2)cc1,0
17,N#CCc1ncc(CCN2C(=O)c3ccccc3C2=O)s1,7
18,COc1ccc(CNC(=O)Nc2ccc3c(c2)N(C(=O)c2ccccc2)CCC3)cc1OC,11
19,CCN(C(=O)[C@H]1CCOC1)c1ccc(C(F)(F)F)cc1,5
20,Cc1cccc(-c2nc(C[N+]3(Cc4nc(-c5cccc(C)c5)oc4C)CCCC3)c(C)o2)c1,55
21,CCCS(=O)(=O)NC1CCC2(CC1)OCCO2,-18
22,CCOC(=O)C1CCC(CN(Cc2ccc(OC)cc2)S(=O)(=O)c2cc(C(=O)Nc3ccc(OCC)cc3)ccc2F)CC1 (stereo unspecified),6
23,CN1CCC[C@H](c2nnc3sc(-c4ccc(OCc5ccccc5)cc4)nn23)C1,8
